The structures appear in SMILES notation. About 3,000 (1%) of roughly 290,000 compounds were called active. What follows is part of a selection rich in actives, with near analogues and random picks from the rest. Unmarked numbers belong to inactive results. Cut-off read from the data, not from the text of the source: active = inhibition mostly above about 36% (no sharp cut-off); inactive = mostly below about 34%.

The test can be described thus: inhibition of NOD1-driven NF-kB reporter – cell-based, luminescence, uHTS, primary screen (AID 1578).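 Note: HEK-293T reporter cells stimulated with the NOD1 agonist gamma-tri-DAP.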 Particulars: NOD1-driven NF-kB luciferase reporter cells, at 4 µM, stronger effect = higher value. On the technique in general: Reporter assays use an easily measured gene product as a stand-in for the process of interest.
The term inhibition denotes the relative decrease from the control value, in per cent. Take `O=C(C1=NNCC1c1ccccc1)C1OC1c1ccccc1` (stereo unspecified): the inhibition is 15.8%.
The value for `S=C(NCc1ccc(Cl)cc1)NN1CCOCC1` was -24.6%; that for `CCOC(=O)N1CCN(C(=O)CSCC(=O)Nc2nc(-c3ccc(-c4ccccc4)cc3)cs2)CC1` was 58.2% (active); that for `C#CCOn1c(-n2nc(C)cc2C)nc2ccccc2c1=O` was 2.3%.
Take `C=CCOc1ccccc1CNc1cccc(F)c1`: the inhibition was 2.1%.
Turning to `Cc1ccc(Sc2ccc(NC(=O)CCl)cc2)cc1C`, the inhibition was 21.2%.
The value for `C=CCOc1ccccc1CN(C(=O)CCl)c1ccc2c(c1)OCO2` was 64.3% (active); that for `O=C(NNC(=O)C12CC3CC(CC(C3)C1)C2)c1cnccn1` was -14.6%; that for `COc1ccc(C(=O)/C=C/C(=O)N(CC(=O)NC2CCCCC2)Cc2ccccc2)c(O)c1` was 26%.
The result for `COc1ccc(N(C(=O)Cn2nnc(-c3ccc(F)cc3)n2)C(C)C(=O)NC2CCCC2)cc1OC` (stereo unspecified) reads 10.1%; that for `O=C(Nc1cnc2ccccc2c1)c1ccncc1`, -21.5%; that for `COc1ccc(C(CCN(Cc2ccc(OC)c(OC)c2)C(C)=O)C(C)C)cc1` (stereo unspecified), -0.7%.
The result for `CCN(CC(=O)NC1CCS(=O)(=O)C1)S(=O)(=O)c1ccc(C)cc1C` (stereo unspecified) reads -12%.
For `O=C(Nc1cc(Sc2ccccn2)cc([N+](=O)[O-])c1)c1cccc(Cl)c1`, the inhibition is 15.3%.
For `CC1CCc2c(sc(NC(=O)c3ccco3)c2C(=O)O)C1` (stereo unspecified), the inhibition was 14.4%.
The result for `Cc1ccccc1N1CCN(C2CCCN(C(=O)c3noc4c3CCCC4)C2)CC1` (stereo unspecified) reads 6.2%; that for `COc1ccccc1N1CCN(c2ccc([N+](=O)[O-])cc2Cl)CC1`, 7.1%; that for `Cc1ccc(C(C)NC(=S)NCc2ccc(F)cc2)cc1C` (stereo unspecified), -16.4%.
The result for `COc1ccc(-n2cc(CNC3CCC(O)CC3)c(-c3cccc(F)c3)n2)cc1` (stereo unspecified) reads 51.1% (active); that for `Cc1ccc(-c2ccc(/C=C(\C#N)C(N)=S)n2C)cc1`, -19.8%.
Regarding `Cc1ccccc1NC(=O)Cc1nc(COC(=O)c2cc(Cl)ccc2O)cs1`, the inhibition was -19.6%.
On to `Cc1ccc(-c2cc(C)nc3ncnn23)cc1`, for which the inhibition is -4.1%.
The result for `CCN1CCS/C1=C\C=C\C1=[N+](CC)CCS1` reads 53.8% (active); that for `COc1ccc(/C=N\NC(=O)c2ccccc2)cc1COc1ccc(F)cc1`, 39.2%; that for `CCOc1c(Cl)cc(CNc2nnnn2C)cc1OC`, -41.1%.
Turning to `COc1ccc2[nH]c(C(=O)O)c(NS(=O)(=O)c3ccc(C)c(C)c3)c2c1`, the inhibition was -3.1%.
The result for `CN1c2ccc(C=O)c3c(C=O)ccc(c23)N(C)C1(C)C` reads 72% (active); that for `O=C(N/N=C/c1ccc(Cl)cc1)c1sccc1OCc1ccc(F)cc1`, -25.8%.
Consider `Cc1cc(Br)ccc1NC(=S)N1CCOCC1`, for which the inhibition was -0.1%.
Consider `CCOC(=O)c1cnc2c(C)c(Cl)ccc2c1N1CCOCC1`, for which the inhibition was 14.6%.
The value for `Cc1ccc2c(c1)c(N=O)c(O)n2Cc1ccc(Cl)cc1` was 31.7%; that for `COCCN(C(=O)CCC(=O)Nc1cc(C)on1)C(C(=O)NC1CCCC1)c1ccccc1C` (stereo unspecified) was -13.7%.
The value for `Cc1cccc(C)c1Nc1nnc(SCc2nc3ccccc3s2)s1` was -39.5%; that for `COC(=O)c1cc(-c2ccc(F)cc2)n(-c2ccccc2)n1` was -3.9%.
The value for `CCOc1cccc(/C=N/Nc2nc(N3CCCC3)nc(N3CCCC3)n2)c1O` was 33.4% (active).
With `CC(C)[N+]1=C2C=CC=CC=C2SC12C([N+](=O)[O-])=CC(=[N+]([O-])[O-])C=C2[N+](=O)[O-]` (stereo unspecified), the inhibition was -8.1%.
The result for `Cc1ccc(C)c(Sc2ccc(NC(=O)CCl)cc2)c1` reads 19.3%; that for `CC(=O)Nc1c(C(=O)O)oc2ccc(Cl)cc12`, 2.5%; that for `COc1ccc(Nc2nc(-c3c(C)nc4ncccn34)cs2)cc1`, 17.6%.
The result for `Cc1[nH][nH]c(=O)c1/C=N/N1CCOCC1` reads -39.8%; that for `COc1cc(/C=N/Nc2ccccn2)cc(OC)c1O`, 46.4% (active); that for `O=[N+]([O-])c1cc(/C=N/n2c(-c3cccnc3)n[nH]c2=S)ccc1Cl`, -11.7%.
For the molecule `Cc1cc(C)cc(Oc2ccc(N)cc2)c1`, the inhibition is -28.1%.
The value for `C[C@H](NC(=O)[C@@H]1Cc2ccccc2CN1)C(=O)NC1CCCC1` was -25.1%; that for `O=C1CC(c2ccc(F)cc2)C2=C(CCCC2=O)N1` (stereo unspecified) was -5.5%.
The value for `OC(CNCC1COc2ccccc2O1)COc1ccc(Cl)cc1` (stereo unspecified) was -12.2%; that for `Cc1ccc(N(C(=O)Cn2nnc(-c3ccc(C)o3)n2)C(C(=O)NC2CCCC2)c2ccncc2)cc1` (stereo unspecified) was -8.9%; that for `CCCCS(=O)(=O)C1CCS(=O)(=O)C1` (stereo unspecified) was -31.7%.
Take `O=C(c1cnn(C(=O)c2cccc(S(=O)(=O)N3CCOCC3)c2)c1)c1ccccc1O`: the inhibition is 9.5%.
For `CNc1ccccc1C(C)(C)c1cc(-c2cccc(Br)c2)no1`, the inhibition was 18.9%.
The value for `CC(C)CCN1CCN(Cc2cccn2-c2nccs2)CC1CCO` (stereo unspecified) was -20.1%; that for `CN(C)CCNC(=O)/C(=C/c1ccc(-c2cccc(Cl)c2)o1)NC(=O)c1ccccc1` was 112% (active).
The value for `O=C(c1cc(-c2ccc(F)cc2)on1)N1CCCCCC1` was -53.7%; that for `C=CCOC(=O)c1sc(NC(=O)c2ccc(OC)cc2)nc1C` was -27.6%; that for `O=C(COc1ccccc1)OC(C(=O)c1ccccc1)c1ccccc1` (stereo unspecified) was -26.7%.
For `O=C1CN(C(=O)NCC(=O)N[C@H](Cc2ccccc2)C(=O)O)c2ccccc2N1`, the inhibition is -34.2%.
As to `Cc1ccccc1C1C(C#N)=C(N)N(N(C)C)C2=C1C(=O)CC(C)(C)C2` (stereo unspecified), the inhibition was -10.1%.
The result for `Cc1cccc(C(P(=O)(c2ccccc2)c2ccccc2)P(=O)(c2ccccc2)c2ccccc2)n1` reads -2.9%; that for `Cc1nc2c(ccc3nc(NC(=O)C4CC4)sc32)s1`, 69% (active).
The result for `O=C(C1COc2ccccc2O1)N1CCCC1` (stereo unspecified) reads 9.4%; that for `COCCn1c(=S)[nH]c2cc(C(=O)N3CCN(Cc4ccc5c(c4)OCO5)CC3)ccc2c1=O`, -2.2%; that for `CCOc1ccccc1N(CC(=O)NCc1ccco1)C(=O)CCC(=O)Nc1nccs1`, -30.2%.
The value for `COCCSc1nnc(NC(=O)Cc2ccc(OC)cc2)s1` was -20.4%; that for `CCOc1ccccc1NC(=S)N(CCCN1CCOCC1)Cc1cn(C)c2ccccc12` was -4.6%.
Take `CCSC1=NN2CCS(=O)(=O)N=C2S1`: the inhibition is 44.5% (active).
The result for `COc1ccc(-c2cc(-c3ccccc3)c(C#N)c(S(C)(=O)=O)n2)cc1` reads 19.6%; that for `CC(/C=C/c1ccccc1)=N/NC(=O)CNC(=O)c1ccc2c(c1)OCO2`, 5.3%; that for `O=C(NCc1ccccc1)C1=C[C@H](c2csc3ccccc23)C[C@H](OCc2ccc(CO)cc2)O1`, -5.8%.
The result for `CCOC(=O)NC(=O)/C(N=Nc1cc(C)cc(C)c1)=C(\C)O` reads -20.5%; that for `C=CCSc1nc(C)c(CC(=C)C)c(=O)[nH]1`, -23.6%; that for `Cn1c(SCC(=O)NC(=O)CN2CCCC2=O)nnc1-c1ccc(F)cc1`, -11.6%.
On to `O=C(O)c1cc(-c2ccco2)nc2cc3ccccc3cc12`, for which the inhibition is -6.3%.
The result for `O=C(Nc1cccc(NC(=O)c2cncc(Br)c2)c1)c1cncc(Br)c1` reads -16.9%; that for `O=[N+]([O-])c1cccc(-c2nc(-c3cccs3)c(-c3cccs3)[nH]2)c1`, 26.4%.
The result for `Cc1ccc(C(O)c2nc3ccccc3n2C)cc1` (stereo unspecified) reads -7.9%; that for `COc1ccc(-n2nc(C(=O)NCC(=O)N3CCCC(C)C3)c3ccccc3c2=O)cc1Cl` (stereo unspecified), -22.7%; that for `CC1CN(Cc2ccccc2)c2ccccc2NC1=S` (stereo unspecified), 108% (active).
The result for `O=C(CSc1ncnc2c1oc1ccccc12)NCc1ccc(F)cc1` reads 19.3%; that for `CCOc1ccc(C(=O)NC(=S)N(Cc2ccccc2)Cc2ccccc2)cc1`, 51.4%.
Turning to `O=C(O)Cn1cc(C(=O)C2CC2)c2ccccc21`, the inhibition was -13.5%.
The value for `O=C(Cc1ccc([N+](=O)[O-])cc1)NCc1ccc2c(c1)OCO2` was -15.5%; that for `CNC(=O)COC(=O)c1ccccc1Nc1ccccc1` was -60.3%.
The value for `Nc1nnnn1/N=C/C(Br)=C/c1ccccc1` was 95.9% (active).
Take `O=C(O)c1ccc2c(=O)n3c(nc2c1)/C(=C/c1ccc(F)cc1)CC3`: the inhibition was 33.3% (active).
The value for `O=[N+]([O-])c1cccc(S(=O)(=O)Nc2ccc(S(=O)(=O)N3CCCC3)cc2)c1` was -4%; that for `COc1ccc(C(=O)N2CCN(c3nc4ccccc4o3)CC2)cc1OC` was 19.2%.
The result for `O=C(CC1NCCNC1=O)Nc1ccccc1` (stereo unspecified) reads -14.1%; that for `CN(CCCC(=O)N1CCCC(C(N)=O)C1)S(=O)(=O)c1ccc(F)cc1` (stereo unspecified), -19.1%.
The value for `OCC1(CCOc2ccccc2)CCN(CC2=Cc3cc(Cl)ccc3OC2)CC1` was -37.6%; that for `Cc1cc(C)n(-c2nc3c(c(=O)[nH]c(=O)n3C)n2C(C)C)n1` was 5.7%; that for `Nc1ccccc1C#CC(=O)c1ccccc1` was 58.4% (active).
In the case of `O=C(Oc1ccc2ccc(=O)oc2c1)c1ccc([N+](=O)[O-])cc1`, the inhibition is -9.4%.
As to `CN1C2=CC=CC=CC2=[N+](C)C12C([N+](=O)[O-])=CC(=[N+]([O-])[O-])C=C2[N+](=O)[O-]` (stereo unspecified), the inhibition was 57.4% (active).
The value for `CC1CCN(CC2C(=O)O[C@@H]3C[C@@]4(C)CCC[C@H](C)C4=C[C@H]23)CC(C)(C)C1` (stereo partly specified) was 15.4%; that for `Cc1oc2c(c(=O)c1C)C(=O)CC(c1ccccc1)C2` (stereo unspecified) was -15.6%; that for `COc1cc(S(=O)(=O)NCc2ccccc2)ccc1Br` was -7.9%.
